Article PMC5540273 (PLoS ONE, 2017)

How the values were obtained:
Settings in all cases: concentration: 1 μM, replicates: in singlicate; n = 1
MEK5 = tested on: T1, MEK5
T1 construct: gene MAP2K5

MEK6 = tested on: T2, MEK6
T2 construct: gene MAP2K6

MELK = tested on: MELK
MERTK = tested on: MERTK
MET = tested on: MET
MINK = tested on: T3, MINK
T3 construct: gene MINK1

MKK7 = tested on: MKK7
MKNK1 = tested on: MKNK1
MKNK2 = tested on: MKNK2
MLCK = tested on: T4, MLCK
T4 construct: gene MYLK3

MLK1 = tested on: T5, MLK1
T5 construct: gene MAP3K9

MLK2 = tested on: MLK2
MLK3 = tested on: MLK3
MRCKA = tested on: MRCKA
MRCKB = tested on: T6, MRCKB
T6 construct: gene CDC42BPB

MST1R = tested on: MST1R
MST1 = tested on: T7, MST1
T7 construct: gene STK4

MST2 = tested on: T8, MST2
T8 construct: gene STK3

MST3 = tested on: T9, MST3
T9 construct: gene STK24

MST4 = tested on: MST4
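Note: KINOMEscan kinase panel screen.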

SMILES | %Inh (MEK5) [%] | %Inh (MEK6) [%] | %Inh (MELK) [%] | %Inh (MERTK) [%] | %Inh (MET) [%] | %Inh (MINK) [%] | %Inh (MKK7) [%] | %Inh (MKNK1) [%] | %Inh (MKNK2) [%] | %Inh (MLCK) [%] | %Inh (MLK1) [%] | %Inh (MLK2) [%] | %Inh (MLK3) [%] | %Inh (MRCKA) [%] | %Inh (MRCKB) [%] | %Inh (MST1R) [%] | %Inh (MST1) [%] | %Inh (MST2) [%] | %Inh (MST3) [%] | %Inh (MST4) [%]
Cl.Cl.NCC(NC(=O)c1cc(-c2ccccc2)c(-c2ccnc3[nH]ccc23)s1)c1ccccc1 (centres unmarked) [GSK1321561] | 19 | 6 | 37 | 44 | 3 | 90.7 | 17 | 20 | 19 | 40 | 0 | 23 | 11 | 73 | 90.7 | 42 | 0 | 0 | 0 | 27
O=C(NC1CCN(c2ccnc(Nc3ccc(F)cc3)n2)C1)c1cc2ccccc2s1 (centres unmarked) [GSK1379716] | 8 | 1 | 0 | 38 | 0 | 0 | 0 | 3 | 7 | 8 | 0 | 0 | 29 | 10 | 5 | 34 | 9 | 0 | 0 | 0
CC(=O)Nc1nc2cnc(Nc3cc(NC(=O)c4cccc(C5(C#N)CC5)c4Cl)ccc3C)nc2s1 | 12 | 25 | 0 | 17 | 8 | 0 | 10 | 16 | 0 | 0 | 4 | 10 | 0 | 5 | 0 | 13 | 0 | 12 | 6 | 0
Nc1ncc(-c2ccc3nccc(-c4ccncc4)c3c2)cc1S(=O)(=O)N1CCOCC1 [GSK1627798] | 15 | 0 | 0 | 12 | 0 | 10 | 5 | 0 | 3 | 0 | 6 | 0 | 0 | 0 | 0 | 11 | 7 | 0 | 4 | 0
CN(c1ccc(NC(=O)Nc2cc(C(F)(F)F)ccc2F)cc1)c1ccnc(Nc2ccc(S(N)(=O)=O)cc2)n1 [GW809893] | 98.8 | 100 | 12 | 98.2 | 88 | 76 | 2 | 50 | 98.9 | 28 | 75 | 34 | 66 | 0 | 0 | 99.7 | 80 | 2 | 29 | 28
COC(=O)Nc1nc2ccc(Oc3ccc(NC(=O)Nc4cc(C(F)(F)F)ccc4F)cc3)cc2n1C.Cl [GW692089] | 15 | 0 | 0 | 94.2 | 62 | 20 | 0 | 75 | 90.2 | 34 | 0 | 0 | 19 | 0 | 0 | 14 | 0 | 0 | 3 | 0
O=C(O)C(F)(F)F.O=C(O)C(F)(F)F.O=c1[nH]ccc2nc(N[C@@H]3CCCNC3)nc(Nc3ccc(S(=O)(=O)N4CCOCC4)cc3)c12 [GSK2177277] | 100 | 86 | 100 | 100 | 90.2 | 98.1 | 81 | 7 | 59 | 90.8 | 96.4 | 83 | 98.4 | 35 | 80 | 57 | 99.3 | 41 | 97.5 | 98.9
O=C(Nc1ccccc1F)NC1CCN(c2ccnc(Nc3ccc(F)cc3)n2)CC1 [GSK1379800] | 13 | 0 | 15 | 0 | 0 | 0 | 17 | 0 | 0 | 0 | 0 | 0 | 0 | 35 | 0 | 33 | 1 | 2 | 0 | 5
NCCCC(NC(=O)c1cc(Br)c(-c2ccnc3[nH]ccc23)s1)c1ccccc1.O=C(O)C(F)(F)F.O=C(O)C(F)(F)F (centres unmarked) [GSK1287544] | 7 | 0 | 54 | 55 | 6 | 27 | 16 | 0 | 83 | 47 | 0 | 15 | 0 | 63 | 98.8 | 17 | 0 | 0 | 0 | 11
Cn1cc(-c2ccc3c(c2)CCN3C(=O)Cc2cccc(Cl)c2)c2c(N)ncnc21 [GSK2606590] | 99.8 | 0 | 0 | 79 | 45 | 0 | 28 | 21 | 23 | 6 | 70 | 77 | 73 | 0 | 0 | 38 | 97.2 | 0 | 17 | 19
